Here are results for 20 compounds from PubChem BioAssay (EPA / NIEHS).

Several values for one entry are separate records, joined by “and”; a condition that tells them apart may be missing. Equal entries are not always repeated. More than one record can exist for a structure, and the calls need not agree. Activity calls are given as the source filed them. How the source made its calls: active means hit-call score of the fitted dose curve at least 0.9, where 1 is the maximum; inactive means score below 0.9.

Assay [1] addresses Paired box protein Pax-6 (Homo sapiens) (UniProt P26367). Description: ATG_Pax6_CIS: Attagene CIS-FACTORIAL HepG2 Assay for human Paired Box 6 (PAX6) (AID 2282956). The note with it: HepG2 CIS-FACTORIAL PAX6 reporter transcription, RNA readout; actives raise or lower the signal. An outline of the steps:
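HepG2 cells transiently transfected with multiplexed cis-promoter reporter units (endogenous TF activity) were dosed for 24 h. Reporter mRNA was quantified by RT-PCR, 6-FAM labeling, HpaI digestion and capillary electrophoresis; bidirectional fitting versus DMSO baseline.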

Assay [2] can be described thus: ATG_PXRE_CIS: Attagene CIS-FACTORIAL HepG2 Assay for human Pregnane X Receptor Element (PXRE) (AID 2282957). The note with it: HepG2 Attagene CIS-FACTORIAL PXRE reporter, mRNA; actives raise or lower the signal. An outline of the steps: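 Cells: HepG2, transiently transfected reporter units under cis promoter control. Exposure: 24 h. Detection: reporter mRNA via RT-PCR/CE fluorescence; bidirectional fitting, DMSO-referenced.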

A short description of assay [3]: ATG_PPRE_CIS: Attagene CIS-FACTORIAL HepG2 Assay for human Peroxisome Proliferator-activated Response Element (PPRE) (AID 2282958). The settings on record: HepG2 PPRE cis-element reporter, Attagene transcription factor profiling; actives raise or lower the signal. An outline of the steps: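 HepG2 cells transiently transfected with multiplexed cis-element reporter units measure endogenous transcription factor activity. After 24 h compound exposure, reporter mRNA is quantified by RT-PCR, 6-FAM labeling, HpaI digestion and capillary electrophoresis; bidirectional fits are made against DMSO baseline.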

A short description of assay [4]: ATG_RORE_CIS: Attagene CIS-FACTORIAL HepG2 Assay for human RAR-related Orphan Receptor Element (RORE) (AID 2282959). The settings on record: HepG2 Attagene cis-factorial RORE reporter, mRNA; actives raise or lower the signal. An outline of the steps:
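HepG2 cells transiently transfected with multiple cis-element reporter transcription units, exposed to chemical for 24 h. Reporter mRNA quantified by RT-PCR, 6-FAM primer-extension labeling, HpaI digestion and capillary electrophoresis; bidirectional fit versus DMSO baseline.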

A short description of assay [5]: ATG_Sox_CIS: Attagene CIS-FACTORIAL HepG2 Assay for human SRY-box transcription factor (SOX) (AID 2282960). The note with it: HepG2 Attagene cis-factorial SOX reporter, mRNA; actives raise or lower the signal. An outline of the steps: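 HepG2 cells transiently transfected with cis-element-driven multiple reporter transcription units, dosed 24 h; reporter mRNA measured by RT-PCR, FAM labelling, HpaI digestion and capillary electrophoresis. Bidirectional fit versus DMSO baseline.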

In assay [6] the target is Transcription factor Sp1 (Homo sapiens) (UniProt P08047). Description: ATG_Sp1_CIS: Attagene CIS-FACTORIAL HepG2 Assay for human Specificity Protein 1 (Sp1) (AID 2282961). The note with it: HepG2 Sp1 cis-reporter transcription, actives raise or lower the signal. An outline of the steps: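 HepG2 cells transiently transfected with multiple reporter transcription units driven by cis-regulatory elements; Sp1-responsive reporter mRNA measured 24 h after dosing by RT-PCR and capillary electrophoresis fluorescence, fitted bidirectionally against DMSO baseline.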

Assay [7] in a line: ATG_SREBP_CIS: Attagene CIS-FACTORIAL HepG2 Assay for human Sterol Regulatory Element Binding (SREBP) (AID 2282962). The note with it: HepG2 Attagene cis-factorial SREBP reporter, mRNA; actives raise or lower the signal. An outline of the steps: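 HepG2 cells transiently transfected with multiplexed cis-element reporter units report endogenous transcription factor activity. After 24 h of chemical exposure, reporter mRNA was quantified by RT-PCR, 6-FAM labelling, HpaI digestion and capillary electrophoresis; bidirectional fits used DMSO as baseline.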

The target in assay [8] is Signal transducer and activator of transcription 3 (Homo sapiens) (UniProt P40763). Put plainly: ATG_STAT3_CIS: Attagene CIS-FACTORIAL HepG2 Assay for human Signal Transducer and Activator of Transcription 3 (STAT3) (AID 2282963). The note with it: HepG2, Attagene cis-factorial STAT3 reporter transcription; actives raise or lower the signal. An outline of the steps: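 Endogenous STAT3-responsive cis-element activity was read in transiently transfected HepG2 cells after 24 h treatment. Reporter transcripts were quantified via RT-PCR and capillary electrophoresis, with DMSO as negative control and bidirectional curve fitting.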

Assay [9] can be described thus: ATG_TA_CIS: Attagene CIS-FACTORIAL HepG2 Assay for human TA Basal Promoter (AID 2282964). The settings on record: HepG2 Attagene CIS-factorial TA basal promoter reporter; actives raise or lower the signal. An outline of the steps:
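Steps: transfect HepG2 with MRTUs; dose 24 h; isolate RNA, DNase-treat, reverse-transcribe; PCR and FAM-label reporter cDNA; digest with HpaI 2h at 37 C; run capillary electrophoresis. Activity fitted both directions against DMSO.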

A short description of assay [10]: ATG_TCF_b_cat_CIS: Attagene CIS-FACTORIAL HepG2 Assay for human T-Cell-Factor with beta-catenin (TCF/b-cat) (AID 2282965). The settings on record: HepG2 TCF/beta-catenin cis-reporter transcription, actives raise or lower the signal. An outline of the steps:
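Measured: reporter mRNA in HepG2 transiently transfected with cis-promoter reporter units, 24 h after chemical addition. Fitting was bidirectional, DMSO as negative control.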

What is called AC50 is the concentration giving half of the maximal activity seen.

Transcription factor Sp1 (Homo sapiens), sequence (P08047 whole entry, looked up): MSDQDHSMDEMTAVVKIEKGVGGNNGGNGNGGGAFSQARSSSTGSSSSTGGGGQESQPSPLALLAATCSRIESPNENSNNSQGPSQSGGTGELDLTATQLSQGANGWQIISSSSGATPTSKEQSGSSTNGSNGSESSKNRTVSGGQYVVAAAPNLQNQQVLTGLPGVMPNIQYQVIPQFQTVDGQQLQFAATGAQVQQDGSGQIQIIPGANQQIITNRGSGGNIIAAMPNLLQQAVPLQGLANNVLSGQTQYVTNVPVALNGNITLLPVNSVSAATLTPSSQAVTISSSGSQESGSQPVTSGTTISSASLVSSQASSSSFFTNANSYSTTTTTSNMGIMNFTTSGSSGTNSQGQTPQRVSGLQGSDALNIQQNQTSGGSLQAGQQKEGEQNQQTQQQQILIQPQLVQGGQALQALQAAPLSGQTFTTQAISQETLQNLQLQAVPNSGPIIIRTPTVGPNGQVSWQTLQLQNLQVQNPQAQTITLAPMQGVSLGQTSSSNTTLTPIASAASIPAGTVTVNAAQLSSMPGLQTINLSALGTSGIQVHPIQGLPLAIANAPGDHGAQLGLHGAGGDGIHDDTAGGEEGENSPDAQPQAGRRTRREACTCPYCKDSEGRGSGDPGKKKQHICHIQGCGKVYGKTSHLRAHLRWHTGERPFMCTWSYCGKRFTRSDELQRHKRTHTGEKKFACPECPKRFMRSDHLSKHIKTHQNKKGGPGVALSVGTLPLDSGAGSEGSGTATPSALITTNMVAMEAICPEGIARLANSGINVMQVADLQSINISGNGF
Signal transducer and activator of transcription 3 (Homo sapiens), sequence (P40763 whole entry, looked up): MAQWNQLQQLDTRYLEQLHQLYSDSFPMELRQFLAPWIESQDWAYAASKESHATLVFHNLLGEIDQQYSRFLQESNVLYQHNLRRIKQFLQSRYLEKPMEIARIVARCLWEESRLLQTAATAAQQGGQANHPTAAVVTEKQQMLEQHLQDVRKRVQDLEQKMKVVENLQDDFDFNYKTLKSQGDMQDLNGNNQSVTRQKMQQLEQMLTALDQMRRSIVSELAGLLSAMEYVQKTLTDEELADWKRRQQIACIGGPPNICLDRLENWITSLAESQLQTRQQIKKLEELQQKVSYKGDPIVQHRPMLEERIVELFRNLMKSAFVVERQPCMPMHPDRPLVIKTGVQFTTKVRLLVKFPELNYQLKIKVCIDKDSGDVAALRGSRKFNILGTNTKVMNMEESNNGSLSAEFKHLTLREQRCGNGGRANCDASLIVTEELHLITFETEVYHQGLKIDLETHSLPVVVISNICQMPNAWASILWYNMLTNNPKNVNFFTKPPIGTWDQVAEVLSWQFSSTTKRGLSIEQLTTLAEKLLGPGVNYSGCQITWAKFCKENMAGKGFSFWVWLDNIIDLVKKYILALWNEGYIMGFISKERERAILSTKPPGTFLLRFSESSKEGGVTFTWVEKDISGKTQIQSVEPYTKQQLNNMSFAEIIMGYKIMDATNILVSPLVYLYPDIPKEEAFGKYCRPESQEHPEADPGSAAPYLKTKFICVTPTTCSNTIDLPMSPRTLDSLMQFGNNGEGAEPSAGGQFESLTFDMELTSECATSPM
Paired box protein Pax-6 (Homo sapiens), sequence (P26367 whole entry, looked up): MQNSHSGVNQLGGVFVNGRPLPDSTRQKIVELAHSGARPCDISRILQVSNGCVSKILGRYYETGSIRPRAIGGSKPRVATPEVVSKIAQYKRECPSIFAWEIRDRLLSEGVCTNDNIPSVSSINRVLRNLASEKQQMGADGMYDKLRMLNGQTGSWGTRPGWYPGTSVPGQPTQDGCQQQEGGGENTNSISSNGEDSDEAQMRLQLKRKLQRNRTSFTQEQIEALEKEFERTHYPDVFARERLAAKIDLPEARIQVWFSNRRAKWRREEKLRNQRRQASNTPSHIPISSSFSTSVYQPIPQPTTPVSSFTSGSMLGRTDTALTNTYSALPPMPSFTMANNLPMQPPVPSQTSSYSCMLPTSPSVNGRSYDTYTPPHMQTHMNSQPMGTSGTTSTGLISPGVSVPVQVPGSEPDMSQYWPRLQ

For the compound `O=c1[nH]cnc2c1ncn2[C@H]1CC[C@@H](CO)O1`, the compound was called inactive in [1], in assay [2], in assay [3], in assay [4], in assay [5] and in assay [6]. Also, the compound was classed as inactive in assay [7], in [8], in assay [9] and in assay [10].
For the compound `CCCOc1ccc(S(=O)(=O)N2CCN(CC)CC2)cc1-c1nc2c(CC)n(Cc3ccccn3)nc2c(=O)[nH]1`, the AC50 is 40.2 µM (active) in assay [1]; 1.18 µM (active) in assay [2]; 2.63 µM (active) in [4]; 27.5 µM (active) in [7]; 89.8 µM (active) in assay [10]. Moreover, the call in [3], in [5], in [6], in assay [8] and in assay [9] was inactive.
Turning to `O=S(=O)(O)CCC(F)(F)C(F)(F)C(F)(F)C(F)(F)C(F)(F)C(F)(F)F`, the compound was called inactive in assay [1], in assay [2], in [3], in assay [4], in [5] and in assay [6]. In addition, the compound was classed as inactive in assay [8], in assay [9] and in [10].
For `O=C(N[C@H](CO)[C@H](O)c1ccc([N+](=O)[O-])cc1)C(Cl)Cl`, the result in assay [1], in [2], in assay [3], in assay [4], in assay [5] and in assay [6] was inactive. The compound was classed as inactive in assay [7], in [8], in assay [9] and in assay [10]. For the same compound, the concentration at half-maximal activity (AC50) in assay [2] was 69.7 µM (active) [middle of 4 runs].
For `c1ccc2ncccc2c1`, the compound was called inactive in [1], in assay [2], in [3], in assay [4], in assay [5] and in assay [6]. Moreover, the result in [7], in assay [8], in [9] and in assay [10] was inactive.
Take `Cc1cccc(O)c1C`: the outcome in [1], in [2], in assay [3], in [4], in assay [5] and in assay [6] was inactive. Further, the outcome in [7], in [8], in [9] and in assay [10] was inactive. The AC50 in [2] is 31.1 µM (active).
Turning to `OCc1c[nH]c2ccccc12`, the AC50 in [1] is 6.46 µM (active) and 23.1 µM (active) and 38.2 µM (active); in assay [2], 2.76 µM (active) [middle of 5 runs]; in assay [4], 2.51 µM (active) [middle of 5 runs]. Also, the call in assay [1], in assay [5], in assay [6], in [8], in assay [9] and in [10] was inactive.
Regarding `CCCCCCCCCC`, the call in assay [1], in [2], in assay [3], in [4], in assay [5] and in [6] was inactive. Moreover, the call in assay [7], in [8], in assay [9] and in assay [10] was inactive.
As for `NNC(=O)c1ccncc1`, the compound was called inactive in assay [1], in [2], in assay [3], in assay [4], in assay [5] and in assay [6]. Besides, the outcome in assay [8], in assay [9] and in assay [10] was inactive.
As for `OC(CCl)CCl`, the outcome in assay [1], in [2], in [3], in [4], in assay [5] and in assay [6] was inactive. The result in [7], in assay [8], in [9] and in [10] was inactive.
`C=CCc1cc(S(=O)(=O)c2ccc(O)c(CC=C)c2)ccc1O`: the AC50 in assay [1] was 33.4 µM (active); in [2], 2.77 µM (active); in assay [3] it was 8.96 µM (active); in assay [4], 17.4 µM (active); in assay [9], 33.4 µM (active); in [10], 43.7 µM (active). The call in [5], in assay [6] and in assay [8] was inactive.
Turning to `O=C1CN(N=Cc2ccc([N+](=O)[O-])o2)C(=O)N1`, the compound was classed as inactive in assay [1], in assay [2], in [3], in assay [4], in [5] and in [6]. For the same compound, the call in assay [7], in [8] and in assay [9] was inactive. Also, the AC50 in assay [10] was 21.4 µM (active).
With `CCCCOC(=O)c1ccccc1`, the compound was classed as inactive in [1], in [2], in assay [3], in assay [4], in assay [5] and in [6]. The compound was called inactive in assay [7], in assay [8], in assay [9] and in assay [10].
`c1ccc(C(O[C@@H]2CCCN(CCc3ccc4c(c3)OCO4)C2)c2ccccc2)cc1`: the AC50 was 44.3 µM (active) in [1], 0.514 µM (active) in assay [2] and 55.3 µM (active) in [9]. The outcome in [3], in assay [4], in assay [5], in assay [6], in assay [8] and in assay [10] was inactive.
Take `NC(=O)N1c2ccccc2C=Cc2ccccc21`: the compound was called inactive in assay [1], in assay [3], in assay [4], in assay [5], in [6] and in [7]. Also, the compound was classed as inactive in [8], in assay [9] and in [10]. Further, the AC50 in [2] is 34.8 µM (active).
In the case of `Cn1c(=O)c2[nH]cnc2n(C)c1=O`, the compound was called inactive in assay [1], in assay [2], in assay [3], in [4], in assay [5] and in [6]. Also, the compound was classed as inactive in assay [8] and in [9]. Also, the AC50 in [10] is 100 µM (active).
In the case of `FC(F)C(F)(F)COCC1CO1` (centres undefined), the call in [1], in assay [2], in [3], in [4], in assay [5] and in [6] was inactive. Besides, the compound was called inactive in [7], in assay [8], in assay [9] and in assay [10].
In the case of `O=C(Cl)C(F)(F)C(F)(F)C(F)(F)C(=O)Cl`, the compound was classed as inactive in [1], in [2], in [3], in assay [4], in [5] and in [6]. Moreover, the compound was called inactive in assay [8], in assay [9] and in assay [10].
As for `CCCCCCOC(=O)CC(CC(=O)OCCCCCC)(OC(=O)CCC)C(=O)OCCCCCC`, the outcome in assay [1], in assay [3], in assay [4], in [5], in [6] and in assay [7] was inactive. Further, the outcome in [8], in assay [9] and in assay [10] was inactive. Besides, in [2], the AC50 was 0.922 µM (active).
Turning to `Cc1nc(-c2ccccn2)ncc1C(=O)Nn1cc(C)c2cc(F)ccc21`, the compound was classed as inactive in [1], in assay [3], in [4], in [5], in [6] and in assay [8]. In addition, the compound was called inactive in assay [9] and in assay [10]. In assay [2], the AC50 was 4.24 µM (active).
